24 molecules from ChEMBL document CHEMBL4296182, “CO-ADD screening of NIH NCI Diversity Set V” can be followed below.

One assay has as its system Staphylococcus aureus. Nature of the assay: Antibacterial activity against Staphylococcus aureus MRSA ATCC 43300 (CO-ADD:GP_020); MIC in CAMBH media using NBS plates, by Resazurin F(560/590). Type of assay: functional. Conditions: Concentration 20 uM, ASSAY_TEST Inhibition of Bacterial Growth, detection method Resazurin, Fluorescence (ex560/em590), MEDIA CAMHB, plate type 384well, CORNING #3640, time 18 hr. In general terms: Resazurin is reduced to fluorescent resorufin, in cell work by metabolically active cells.

The next assay concerns Acinetobacter baumannii. Kind of assay: Antibacterial activity against Acinetobacter baumannii ATCC 19606 (CO-ADD:GN_034); MIC in CAMBH media using NBS plates, by Resazurin F(560/590). It is filed as functional. Conditions: Concentration 20 uM, ASSAY_TEST Inhibition of Bacterial Growth, detection method Resazurin, Fluorescence (ex560/em590), MEDIA CAMHB, plate type 384well, CORNING #3640, time 18 hr.

Another assay relates to Escherichia coli. Kind of assay: Antibacterial activity against Escherichia coli ATCC 25922 (CO-ADD:GN_001); MIC in CAMBH media using NBS plates, by Resazurin F(560/590). Type of assay: functional. Conditions: Concentration 20 uM, ASSAY_TEST Inhibition of Bacterial Growth, detection method Resazurin, Fluorescence (ex560/em590), MEDIA CAMHB, plate type 384well, CORNING #3640, time 18 hr.

The next assay concerns Klebsiella pneumoniae. Conditions: Concentration 20 uM; ASSAY_TEST Inhibition of Bacterial Growth; detection method Absorption (OD600); MEDIA CAMHB; plate type 384well; NBS; CORNING #3640; time 18 hr.
The subject of the next assay is Candida albicans. Conditions: 20 µM.
The next assay has as its system Cryptococcus neoformans. Conditions: Concentration 20 uM; ASSAY_TEST Inhibition of Fungal Growth; detection method Resazurin; Absorption (OD600-OD570); plate type 384well; NBS; CORNING #3640.

For part of these data: Potency and affinity values are given separately.

With `Cn1ncc2c(Nc3ccc(O)cc3)nc(Cl)nc21`, the Inhibition – broadly, the change of the read-out against control, counted positive when it falls – was 6.63% with Staphylococcus aureus; 8.39% in the assay on Acinetobacter baumannii; 3.23% in the assay with Escherichia coli; 11.85% with Klebsiella pneumoniae; 5.74% in the assay on Candida albicans; -12.05% in the assay on Cryptococcus neoformans.
Take `CC(C)(C)C1=NN=C2c3ccccc3C(=O)C21` (centres undefined): the Inhibition in the assay on Staphylococcus aureus was -4.27%; in the assay on Acinetobacter baumannii it was 3.03%; with Escherichia coli, -6.26%; with Klebsiella pneumoniae it was 1.25%; with Candida albicans, 5.03%; in the assay with Cryptococcus neoformans it was -9.6%.
As to `CC1=CC2(C)NC(=O)C(C)C12` (centres undefined), the Inhibition in the assay with Staphylococcus aureus is 9.76%; in the assay with Acinetobacter baumannii, -10.3%; with Escherichia coli it was 6.64%; with Klebsiella pneumoniae, 6.26%; in the assay with Candida albicans, -0.72%; with Cryptococcus neoformans, -9.55%.
With `C1CCC(NC2=NCCO2)CC1`, the Inhibition with Staphylococcus aureus is -4.28%; in the assay with Acinetobacter baumannii, -18.87%; in the assay with Escherichia coli, 9.63%; with Klebsiella pneumoniae, 6.74%; with Candida albicans it was -0.27%; in the assay with Cryptococcus neoformans, -10.7%.
Regarding `CN(C)c1ncnc2c1ncn2-c1ccccc1`, the Inhibition was -6.98% with Staphylococcus aureus; -8.04% in the assay with Acinetobacter baumannii; 0.85% with Escherichia coli; 6.41% with Klebsiella pneumoniae; 1.36% with Candida albicans; -5.49% in the assay on Cryptococcus neoformans.
In the case of `O=C(O)CCC(=O)c1ccc2ccc3cccc4ccc1c2c34`, the Inhibition was -4.99% with Staphylococcus aureus; 9.69% in the assay with Acinetobacter baumannii; -8.48% in the assay with Escherichia coli; 28.79% in the assay on Klebsiella pneumoniae; 21.7% with Candida albicans; -11.75% in the assay with Cryptococcus neoformans.
Regarding `FC(F)(F)c1nc2nc(Cl)c(Cl)nc2n1CCCN1CCOCC1`, the Inhibition was 14.57% with Staphylococcus aureus; 9.11% with Acinetobacter baumannii; -16.14% in the assay on Escherichia coli; 4.93% in the assay with Klebsiella pneumoniae; 5.42% with Candida albicans; 38.81% in the assay on Cryptococcus neoformans.
As to `Cn1c(=O)c2c(nc(Cc3ccc(N)cc3)n2C)n(C)c1=O`, the Inhibition with Staphylococcus aureus is 12.3%; in the assay on Acinetobacter baumannii it was 8.51%; with Escherichia coli, 1.69%; with Klebsiella pneumoniae, 16.58%; with Candida albicans, -1.67%; in the assay on Cryptococcus neoformans, -5.25%.
Regarding `CCOC(=O)Cc1cnc(S)nc1O`, the Inhibition in the assay on Staphylococcus aureus was 9.6%; in the assay with Acinetobacter baumannii, -11.54%; in the assay with Escherichia coli it was 7.99%; in the assay on Klebsiella pneumoniae it was 8.74%; in the assay with Candida albicans, 1.43%; in the assay with Cryptococcus neoformans it was -1.74%.
Turning to `O=C(Nc1ccc(Oc2ccc(NC(=O)Nc3ccc([N+](=O)[O-])cc3)cc2)cc1)Nc1ccc([N+](=O)[O-])cc1`, the Inhibition in the assay with Staphylococcus aureus is 16.59%; with Acinetobacter baumannii, -20.31%; in the assay with Escherichia coli it was 13.56%; with Klebsiella pneumoniae, 15.1%; in the assay with Candida albicans, 1.13%; with Cryptococcus neoformans, -4.65%.
`Cc1nc(S)nc(O)c1CCC1OCCO1`: the Inhibition is 13.84% in the assay with Staphylococcus aureus; -2.91% in the assay on Acinetobacter baumannii; 10.14% in the assay on Escherichia coli; -2.98% in the assay with Klebsiella pneumoniae; -0.82% with Candida albicans; -7.17% in the assay with Cryptococcus neoformans.
With `O=C(c1ccc(O)cc1)c1ccc(C(=O)c2ccc(O)cc2)cc1`, the Inhibition in the assay on Staphylococcus aureus is 20.54%; with Acinetobacter baumannii it was 4.24%; in the assay with Escherichia coli, 2.65%; with Klebsiella pneumoniae it was 14.45%; in the assay on Candida albicans, 3.86%; with Cryptococcus neoformans, -7.33%.
Turning to `O=C(Oc1cccnc1O)c1cccc(Cl)c1`, the Inhibition was -7.64% in the assay on Staphylococcus aureus; 10.47% in the assay on Acinetobacter baumannii; 6.47% with Escherichia coli; 11.85% with Klebsiella pneumoniae; 13.4% in the assay with Candida albicans; -17.52% with Cryptococcus neoformans.
In the case of `Cc1cc2c(c(C#N)c1C)NC=NC2C` (centres undefined), the Inhibition is 11.79% in the assay with Staphylococcus aureus; -0.59% in the assay with Acinetobacter baumannii; 15.46% in the assay with Escherichia coli; 8.12% in the assay on Klebsiella pneumoniae; -2.89% with Candida albicans; -13.76% with Cryptococcus neoformans.
As to `O=c1cc2oc3cc(O)c(O)cc3c(-c3ccccc3O)c-2cc1O`, the Inhibition with Staphylococcus aureus was -11.77%; in the assay with Acinetobacter baumannii, -19.46%; in the assay on Escherichia coli it was 15.45%; in the assay on Klebsiella pneumoniae it was 16.39%; with Candida albicans it was 44.4%; in the assay with Cryptococcus neoformans it was -6.63%.
On to `CCOc1ccc(Nc2c3ccccc3nc3ccccc23)cc1`, for which the Inhibition in the assay on Staphylococcus aureus was -9%; in the assay on Acinetobacter baumannii, -1.21%; with Escherichia coli it was -17.49%; in the assay on Klebsiella pneumoniae it was 0.35%; in the assay on Candida albicans, -0.79%; in the assay with Cryptococcus neoformans, -2.93%.
Take `CC(C)c1cc(C(F)(F)F)nc(NNc2nc(C(C)C)cc(C(F)(F)F)n2)n1`: the Inhibition in the assay on Staphylococcus aureus is 18.88%; with Acinetobacter baumannii, -11.48%; in the assay with Escherichia coli, 9.37%; in the assay on Klebsiella pneumoniae, 26.13%; in the assay on Candida albicans it was 9.95%; with Cryptococcus neoformans it was -5.35%.
As for `[O-]/[N+](=C\c1ccccc1)CC1(O)CCCCC1`, the Inhibition in the assay with Staphylococcus aureus was determined as 12.91%; in the assay with Acinetobacter baumannii it was 10.28%; in the assay on Escherichia coli, 21.78%; in the assay with Klebsiella pneumoniae it was 2.39%; with Candida albicans it was 5.54%; in the assay with Cryptococcus neoformans it was 9.39%.
On to `CNC1(C(N)=O)CCNCC1`, for which the Inhibition was 10.6% with Staphylococcus aureus; -11.41% in the assay with Acinetobacter baumannii; 16.83% in the assay on Escherichia coli; 15.69% in the assay with Klebsiella pneumoniae; -0.33% in the assay on Candida albicans; -6.49% with Cryptococcus neoformans.
Take `CCCn1cnc2c(Sc3c([N+](=O)[O-])ncn3C)nc(N)nc21`: the Inhibition in the assay on Staphylococcus aureus is -2.1%; with Acinetobacter baumannii it was -3.75%; in the assay on Escherichia coli it was 6.82%; in the assay with Klebsiella pneumoniae, 9.05%; with Candida albicans it was 1.1%; in the assay with Cryptococcus neoformans, -2.37%.
Turning to `CCOC(=O)/C=C/c1nc(O)c(C)c(C(=O)OCC)n1`, the Inhibition was -2.98% with Staphylococcus aureus; -11.68% in the assay with Acinetobacter baumannii; 5.55% in the assay with Escherichia coli; 4.47% with Klebsiella pneumoniae; 0.35% in the assay with Candida albicans; -10.31% in the assay on Cryptococcus neoformans.
Turning to `CC(=O)Nc1nc(C)c(CCCOc2ccc([N+](=O)[O-])cc2)c(O)n1`, the Inhibition in the assay on Staphylococcus aureus was 4.87%; in the assay on Acinetobacter baumannii, 9.03%; with Escherichia coli it was 5.24%; in the assay on Klebsiella pneumoniae it was 2.35%; in the assay with Candida albicans it was 3.22%; in the assay on Cryptococcus neoformans, -1.34%.
As to `Cc1cc(N2CCN(C)CC2)n2nc(-c3ccc(Cl)cc3)nc2n1`, the Inhibition in the assay with Staphylococcus aureus was 10.15%; with Acinetobacter baumannii, 8.53%; in the assay on Escherichia coli, 12.12%; with Klebsiella pneumoniae, 20.83%; in the assay with Candida albicans it was 5.91%; with Cryptococcus neoformans, -6.75%.
As for `CCCSc1nc2c(c(=O)n(C)c(=O)n2C)n1C`, the Inhibition in the assay with Staphylococcus aureus was 3.15%; in the assay on Acinetobacter baumannii it was -8.65%; in the assay with Escherichia coli it was 0.8%; in the assay with Klebsiella pneumoniae, 7.42%; with Candida albicans, 2.63%; with Cryptococcus neoformans it was -7.02%.
